PubChem BioAssay AID504545 (Broad Institute, 2011)
Entries with a potency or affinity are not part of this list. Records with an inconclusive call do not appear. No rule for the calls is given here.

Target: Cyclin-dependent kinase 5 activator 1 (Homo sapiens) + Cyclin-dependent kinase 5 (Homo sapiens) (UniProt Q15078+Q00535)
Assay: blockade of human CDK5 activity – biochemical, cherry-picked samples, set 2, dose response (AID 504545)
Conditions: CDK5/p35 kinase activity, biochemical plate reader; series mostly up to 30 µM; activity change, negative = inhibition: at the top concentration

Cyclin-dependent kinase 5 activator 1 (Homo sapiens) + Cyclin-dependent kinase 5 (Homo sapiens), sequence (Q00535 whole entry, looked up): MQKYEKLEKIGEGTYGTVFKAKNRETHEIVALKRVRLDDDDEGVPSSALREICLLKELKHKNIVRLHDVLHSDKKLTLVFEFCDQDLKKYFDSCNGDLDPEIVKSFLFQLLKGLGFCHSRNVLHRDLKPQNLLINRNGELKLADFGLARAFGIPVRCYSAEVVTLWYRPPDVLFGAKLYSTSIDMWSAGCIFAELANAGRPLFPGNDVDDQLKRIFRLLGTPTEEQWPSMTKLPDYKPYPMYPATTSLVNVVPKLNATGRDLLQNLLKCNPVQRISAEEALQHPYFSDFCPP
Cyclin-dependent kinase 5 activator 1 (Homo sapiens) + Cyclin-dependent kinase 5 (Homo sapiens), sequence (Q15078 whole entry, looked up): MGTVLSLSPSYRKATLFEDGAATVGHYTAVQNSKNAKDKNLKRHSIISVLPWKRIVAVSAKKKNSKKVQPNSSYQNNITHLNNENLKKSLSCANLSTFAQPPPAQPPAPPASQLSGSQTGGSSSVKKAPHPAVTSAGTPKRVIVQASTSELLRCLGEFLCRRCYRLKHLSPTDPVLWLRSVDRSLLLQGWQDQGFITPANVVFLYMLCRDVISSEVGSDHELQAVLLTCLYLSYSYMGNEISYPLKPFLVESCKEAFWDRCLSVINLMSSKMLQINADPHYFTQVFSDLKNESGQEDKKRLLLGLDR

Activity change, negative = inhibition, inactive:
Cc1ccc2nc(NCc3ccccc3)c(C#N)cc2c1 15.1%
S=C(c1ccc(OCc2ccccc2)cc1)N1CCCC1 -1.92%
CC(=O)[C@H]1CC[C@H]2[C@@H]3CC=C4C[C@@H](OS(=O)(=O)O)CC[C@]4(C)[C@H]3CC[C@]12C -5.29%
Cc1nn(-c2ccccn2)c2c1C(=O)CC(C)(C)C2Br (stereo not given) 5.29%
NC(=S)N/N=C/c1c(O)c(Br)cc2oc3c(c12)CCCC3 -15.6%
CC(C)(C)c1ccc(C(=O)O/N=C(\N)c2ccccn2)cc1 11.4%
Cc1nc(Nc2ccccc2)sc1C(=O)c1ccccc1 -4.27%
COc1cc(OC)cc(C(=O)NNC(=O)c2ccccn2)c1 6.58%
CC(C)n1cnc2c(N(C)c3cccc(Cl)c3)nc(N(CCO)CCO)nc21 3.33%
COc1ccc2ccc3ccc(OC)c(OC(C)=O)c3c2c1 -3.35%
Clc1cncc(Cl)c1N/N=C/c1ccccc1 8.75%
Clc1cccc(Cl)c1/C=N/Nc1c(Cl)cncc1Cl -9.72%
Cc1nc(Nc2ccccc2)sc1C(=O)c1ccc(F)cc1 -0.33%
COc1ccc2nc(C)cc(Nc3ccc(C)cc3)c2c1 7.73%
Cc1ccc2nc(Cl)c(C#N)cc2c1 8.05%
COc1ccc(C(=O)c2sc(Nc3ccccc3F)nc2N)cc1 -8.79%
CCNc1nc(Nc2ccc(C)c(Cl)c2)c2cnn(C)c2n1 10.2%
COc1ccc2nc(C(F)(F)C(F)(F)F)c(C#N)c(N)c2c1 2.9%
O=[N+]([O-])c1ccc2c(c1)/C(=N\O)c1ccccc1-2 -11.8%
Cc1ccc(C(=O)O/N=C(\N)c2ccccn2)cc1C 12.2%
